From paper PMC9911399, “Two distinct binding modes provide the RNA-binding protein RbFox with extraordinary sequence specificity”
Substitutions are numbered along the chain they refer to; changes in the protein carry UniProt numbers. Over roughly 16,000 sequences, “ka relative to ugcaugu” has its median near 0.0091; the highest 2% begin near 0.032. The entries come from a sample that favours the highest values as a whole.

T1: RBFOX1 RRM (Homo sapiens, UniProt Q9NWB1 109-208)
T1 sequence: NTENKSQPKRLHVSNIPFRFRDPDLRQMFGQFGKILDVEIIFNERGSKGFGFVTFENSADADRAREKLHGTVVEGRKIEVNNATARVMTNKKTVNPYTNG

B1: UAUUAAG (DNA:RNA)
RNA: GGGAGACCGGAAUUCAGAUUGUCCUAUUAAGUUAAAUCCCGUCGUAGCCACCA
DNA 1: CAATCTGAATTCCGGTCTCCC
DNA 2: TGGTGGCTACGACGGGATT
B2: UCGCAGA (DNA:RNA)
RNA: B1 RNA with A26C, U27G, U28C, A30G, G31A
DNA 1: CAATCTGAATTCCGGTCTCCC
DNA 2: TGGTGGCTACGACGGGATT
B3: AUACCGG (DNA:RNA)
RNA: B1 RNA with U25A, A26U, U27A, U28C, A29C, A30G
DNA 1: CAATCTGAATTCCGGTCTCCC
DNA 2: TGGTGGCTACGACGGGATT
B4: ACGUGUU (DNA:RNA)
RNA: B1 RNA with U25A, A26C, U27G, A29G, A30U, G31U
DNA 1: CAATCTGAATTCCGGTCTCCC
DNA 2: TGGTGGCTACGACGGGATT
B5: GCAGUUG (DNA:RNA)
RNA: B1 RNA with U25G, A26C, U27A, U28G, A29U, A30U
DNA 1: CAATCTGAATTCCGGTCTCCC
DNA 2: TGGTGGCTACGACGGGATT
B6: CUGCUCG (DNA:RNA)
RNA: B1 RNA with U25C, A26U, U27G, U28C, A29U, A30C
DNA 1: CAATCTGAATTCCGGTCTCCC
DNA 2: TGGTGGCTACGACGGGATT
B7: CUGCCCG (DNA:RNA)
RNA: B1 RNA with U25C, A26U, U27G, U28C, A29C, A30C
DNA 1: CAATCTGAATTCCGGTCTCCC
DNA 2: TGGTGGCTACGACGGGATT
B8: CUGUCCG (DNA:RNA)
RNA: B1 RNA with U25C, A26U, U27G, A29C, A30C
DNA 1: CAATCTGAATTCCGGTCTCCC
DNA 2: TGGTGGCTACGACGGGATT
B9: UCGUCGU (DNA:RNA)
RNA: B1 RNA with A26C, U27G, A29C, A30G, G31U
DNA 1: CAATCTGAATTCCGGTCTCCC
DNA 2: TGGTGGCTACGACGGGATT
B10: UGCCCGU (DNA:RNA)
RNA: B1 RNA with A26G, U27C, U28C, A29C, A30G, G31U
DNA 1: CAATCTGAATTCCGGTCTCCC
DNA 2: TGGTGGCTACGACGGGATT
B11: UGCUCGU (DNA:RNA)
RNA: B1 RNA with A26G, U27C, A29C, A30G, G31U
DNA 1: CAATCTGAATTCCGGTCTCCC
DNA 2: TGGTGGCTACGACGGGATT
B12: AAAUGGU (DNA:RNA)
RNA: B1 RNA with U25A, U27A, A29G, A30G, G31U
DNA 1: CAATCTGAATTCCGGTCTCCC
DNA 2: TGGTGGCTACGACGGGATT
B13: GAUCCGC (DNA:RNA)
RNA: B1 RNA with U25G, U28C, A29C, A30G, G31C
DNA 1: CAATCTGAATTCCGGTCTCCC
DNA 2: TGGTGGCTACGACGGGATT
B14: CCACACG (DNA:RNA)
RNA: B1 RNA with U25C, A26C, U27A, U28C, A30C
DNA 1: CAATCTGAATTCCGGTCTCCC
DNA 2: TGGTGGCTACGACGGGATT
B15: CUAAGCU (DNA:RNA)
RNA: GGGAGACCGGAAUUCAGAUUGUCCCUAAGCUUUAAAUCCCGUCGUAGCCACCA
DNA 1: CAATCTGAATTCCGGTCTCCC
DNA 2: TGGTGGCTACGACGGGATT
B16: UCCUUUG (DNA:RNA)
RNA: B1 RNA with A26C, U27C, A29U, A30U
DNA 1: CAATCTGAATTCCGGTCTCCC
DNA 2: TGGTGGCTACGACGGGATT
B17: UUUGUCC (DNA:RNA)
RNA: B15 RNA with C25U, A27U, A28G, G29U, U31C
DNA 1: CAATCTGAATTCCGGTCTCCC
DNA 2: TGGTGGCTACGACGGGATT
B18: UUUGUCG (DNA:RNA)
RNA: B1 RNA with A26U, U28G, A29U, A30C
DNA 1: CAATCTGAATTCCGGTCTCCC
DNA 2: TGGTGGCTACGACGGGATT
B19: UUGUCGU (DNA:RNA)
RNA: B15 RNA with C25U, A27G, A28U, G29C, C30G
DNA 1: CAATCTGAATTCCGGTCTCCC
DNA 2: TGGTGGCTACGACGGGATT
B20: UUUGUUG (DNA:RNA)
RNA: B1 RNA with A26U, U28G, A29U, A30U
DNA 1: CAATCTGAATTCCGGTCTCCC
DNA 2: TGGTGGCTACGACGGGATT
B21: UUGUUGU (DNA:RNA)
RNA: B15 RNA with C25U, A27G, A28U, G29U, C30G
DNA 1: CAATCTGAATTCCGGTCTCCC
DNA 2: TGGTGGCTACGACGGGATT
B22: UUUUGUG (DNA:RNA)
RNA: B1 RNA with A26U, A29G, A30U
DNA 1: CAATCTGAATTCCGGTCTCCC
DNA 2: TGGTGGCTACGACGGGATT
B23: UUGUUUG (DNA:RNA)
RNA: B1 RNA with A26U, U27G, A29U, A30U
DNA 1: CAATCTGAATTCCGGTCTCCC
DNA 2: TGGTGGCTACGACGGGATT
B24: UUUUUUG (DNA:RNA)
RNA: B1 RNA with A26U, A29U, A30U
DNA 1: CAATCTGAATTCCGGTCTCCC
DNA 2: TGGTGGCTACGACGGGATT
B25: UGACACA (DNA:RNA)
RNA: B15 RNA with C25U, U26G, A28C, G29A, U31A
DNA 1: CAATCTGAATTCCGGTCTCCC
DNA 2: TGGTGGCTACGACGGGATT
B26: AAUCAAU (DNA:RNA)
RNA: B1 RNA with U25A, U28C, G31U
DNA 1: CAATCTGAATTCCGGTCTCCC
DNA 2: TGGTGGCTACGACGGGATT
B27: GAAAAUG (DNA:RNA)
RNA: B1 RNA with U25G, U27A, U28A, A30U
DNA 1: CAATCTGAATTCCGGTCTCCC
DNA 2: TGGTGGCTACGACGGGATT
B28: CCUGCUU (DNA:RNA)
RNA: B15 RNA with U26C, A27U, A28G, G29C, C30U
DNA 1: CAATCTGAATTCCGGTCTCCC
DNA 2: TGGTGGCTACGACGGGATT
B29: AUGUAGU (DNA:RNA)
RNA: B15 RNA with C25A, A27G, A28U, G29A, C30G
DNA 1: CAATCTGAATTCCGGTCTCCC
DNA 2: TGGTGGCTACGACGGGATT
B30: UAUUUGU (DNA:RNA)
RNA: B1 RNA with A29U, A30G, G31U
DNA 1: CAATCTGAATTCCGGTCTCCC
DNA 2: TGGTGGCTACGACGGGATT
B31: CACGCGU (DNA:RNA)
RNA: B15 RNA with U26A, A27C, A28G, G29C, C30G
DNA 1: CAATCTGAATTCCGGTCTCCC
DNA 2: TGGTGGCTACGACGGGATT

molecular target: T1, RBFOX1 RRM; assay: EMSA; HiTS-Eq, 1 nM pool, 10 min; buffer printed only for the single-RNA assays: 10 mM Tris pH 7.5, 150 mM NaCl, 3.4 mM EDTA, 0.001% NP-40, 30 C; conditions: tags: His6 N-terminal (pET28a); label: 5' 32P
Method in brief: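 Purified RbFox RRM, wild type or mutant, was incubated for 10 min in 50 µL with 1 nM of a 5′-radiolabelled RNA pool carrying 7 randomized nucleotides, whose flanks were annealed to DNA oligonucleotides, over a series of increasing protein concentrations. Unbound RNA was resolved on 8% native PAGE, cut out, reverse-transcribed, barcoded by PCR and sequenced on an Illumina HiSeq 2500. Relative association constants were derived from changes in read counts for each RNA species versus the control reaction and normalised to the cognate motif.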

Binder | binding signal
B1 | 0.0136 KA relative to UGCAUGU
B2 | 0.013 KA relative to UGCAUGU
B3 | 0.00158 KA relative to UGCAUGU
B4 | 0.0131 KA relative to UGCAUGU
B5 | 0.0127 KA relative to UGCAUGU
B6 | 0.0406 KA relative to UGCAUGU
B7 | 0.0183 KA relative to UGCAUGU
B8 | 0.0164 KA relative to UGCAUGU
B9 | 0.0184 KA relative to UGCAUGU
B10 | 0.0214 KA relative to UGCAUGU
B11 | 0.0359 KA relative to UGCAUGU
B12 | 0.00783 KA relative to UGCAUGU
B13 | 0.0132 KA relative to UGCAUGU
B14 | 0.0022 KA relative to UGCAUGU
B15 | 0.00577 KA relative to UGCAUGU
B16 | 0.0195 KA relative to UGCAUGU

Binder | binding signal
B17 | 0.0149 KA relative to UGCAUGU
B18 | 0.0272 KA relative to UGCAUGU
B19 | 0.0256 KA relative to UGCAUGU
B20 | 0.0349 KA relative to UGCAUGU
B21 | 0.0241 KA relative to UGCAUGU
B22 | 0.0302 KA relative to UGCAUGU
B23 | 0.0392 KA relative to UGCAUGU
B24 | 0.0341 KA relative to UGCAUGU
B25 | 0.00643 KA relative to UGCAUGU
B26 | 0.000959 KA relative to UGCAUGU
B27 | 0.00709 KA relative to UGCAUGU
B28 | 0.0137 KA relative to UGCAUGU
B29 | 0.00813 KA relative to UGCAUGU
B30 | 0.0237 KA relative to UGCAUGU
B31 | 0.00634 KA relative to UGCAUGU
